# Measured values taken from PubChem BioAssay (NCATS).
# Values without a mark were called inactive. The source made the active and inactive calls. Calls come from the whole dose curve; as a rule, active = well fitted curve in the direction sought with a large enough effect; inconclusive = small, poorly fitted or top-dose-only effect, or effect the other way, or another doubt; inactive = no such curve, though single readings can be large or run the other way.
# Assay: Inducers of the Endoplasmic Reticulum Stress Response (ERSR) in human glioma: Validation (AID 504836); note: 0% is about no effect
# Details: human glioma cells, ER stress response reporter; series mostly up to 38.3 µM; activation: at the top concentration
# In short: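 Stably transfected U87-MG glioma cells carrying a GRP78-based luciferase sensor; 16 h compound incubation. Luminescence end-point read 10 min after Bright-Glo addition at room temperature.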
Compound,activation [%],outcome
COc1cc(NS(C)(=O)=O)ccc1Nc1c2ccccc2nc2ccccc12,-3.07,
CCOC(=O)C1=C(C)NC(C)=C(C(=O)OC)C1c1cccc([N+](=O)[O-])c1 (stereo not given),-0.249,
CC(C)NCC(O)c1cc(O)cc(O)c1 (stereo not given),0.82,
Nc1ccn([C@@H]2O[C@H](CO)[C@@H](O)C2O)c(=O)n1 (stereo not given in full),-4.08,
CN1CCN(CC(=O)N2c3ccccc3C(=O)Nc3cccnc32)CC1,0.906,
CCC1(C)CC(=O)NC1=O (stereo not given),-4.67,
CCCCCN(C)CCC(O)(P(=O)(O)O)P(=O)(O)O,-4.53,
CCO/C([O-])=N/c1c[n+](N2CCOCC2)no1,0.993,
CCCCCCCC/C=C\CCCCCCCC(=O)NCc1ccc(O)c(OC)c1,0.188,
CC(C)(Oc1ccc(C2CC2(Cl)Cl)cc1)C(=O)O (stereo not given),-0.971,
CC(CCc1ccccc1)NCC(O)c1ccc(O)c(C(N)=O)c1 (stereo not given),-1.24,
CNCCC=C1c2ccccc2CCc2ccccc21,-7.33,
COCCOC(=O)C1=C(C)NC(C)=C(C(=O)OC(C)C)C1c1cccc([N+](=O)[O-])c1 (stereo not given),-1.48,
NC(=O)c1ncn([C@@H]2O[C@H](CO)[C@@H](O)[C@H]2O)c1O,-1.2,
NC(=O)c1cnccn1,-2.75,
O=C(O)CCCCCCCC(=O)O,-4.23,
CC(C)(C)NCC(O)c1cc(O)cc(O)c1 (stereo not given),2.91,
NC(N)=NC(=O)Cc1c(Cl)cccc1Cl,-3.77,
COc1ccc2[nH]cc(CCNC(C)=O)c2c1,-3.55,
CC(C)NCC(O)c1ccc(NS(C)(=O)=O)cc1 (stereo not given),-2.63,

Compound,activation [%],outcome
CCN(CC)CCNC(=O)c1ccc(N)cc1,-0.55,
CC(C)NNC(=O)c1ccncc1,-2.53,
Cc1ccc(Cl)c(Nc2ccccc2C(=O)O)c1Cl,3.82,
Cc1nc2c([nH]1)c(=O)n(C)c(=O)n2Cc1ccco1,0.44,
CC(=O)OCC(=O)[C@@]1(O)CC[C@H]2[C@@H]3CCC4=CC(=O)CC[C@]4(C)[C@H]3C(=O)C[C@@]21C,1.53,
O=c1[nH]c(=O)n([C@H]2C[C@H](O)[C@@H](CO)O2)cc1Br,-4.26,
Nc1ccc(S(=O)(=O)Nc2ccnn2-c2ccccc2)cc1,-2.81,
c1ccc2c(c1)CCCC2C1=NCCN1 (stereo not given),-2.31,
NCCS(=O)(=O)O,-1.34,
COc1ccc2cc([C@H](C)C(=O)O)ccc2c1,-4.06,
CCOC(=O)c1cnc2c(cnn2CC)c1NN=C(C)C,-1.91,
CC1COc2c(N3CCN(C)CC3)c(F)cc3c(=O)c(C(=O)O)cn1c23 (stereo not given),-2.91,
O=C1NCC2(CCN(CCc3ccccc3)CC2)O1,-1.8,
C[N+](C)(C)CCCCCC[N+](C)(C)C,,inactive
CC(C)(C)NC[C@H](O)COc1nsnc1N1CCOCC1,-4.42,
C1COC(NC(C2CC2)C2CC2)=N1,-5.11,
CCN(CC)C(=O)c1ccc(O)c(OC)c1,-3.7,
NC1CCN(c2cccc(Cl)n2)CC1,-2.43,
Cn1c(=O)c2[nH]cnc2n(C)c1=O,-0.235,
CCOC(=O)[C@H](CCc1ccccc1)N[C@@H](C)C(=O)N1[C@H](C(=O)O)C[C@H]2CCCC[C@@H]21,-0.187,
